About 79,000 compounds went through this panel and 15% of them were active in at least one assay; those are over-represented in the sample as a whole. Values without a mark were called inactive. The source made the active and inactive calls. Cut-off read from the data, not from the text of the source: active = growth inhibition above about 70%; inactive = the rest.
Columns and labels:
[1] = NCI Yeast Anticancer Drug Screen. Data for the wt1 strain (AID 149);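 note: 0% = growth of vehicle-treated wt1 cultures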; settings: S. cerevisiae wt1 strain (SPY 50644) growth inhibition, stronger effect = higher value
Method in brief: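 Using yeast strain wt1, compound-induced growth inhibition was determined against vehicle-treated cultures.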

[2] = NCI Yeast Anticancer Drug Screen. Data for the rad50EPP+ strain (AID 151);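 note: 0% = growth of vehicle-treated control cultures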; settings: S. cerevisiae rad50 mutant strain, stronger effect = higher value
Method in brief: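 Growth inhibition read against vehicle controls in rad50EPP+ yeast, a strain altered in DNA damage repair, after compound exposure.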

[3] = NCI Yeast Anticancer Drug Screen. Data for the mgt1 strain (AID 153); settings: S. cerevisiae mgt1 mutant growth inhibition, stronger effect = higher value
Method in brief: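 mgt1 yeast grown with test compound; read-out is growth inhibition versus vehicle-treated cultures.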

[4] = NCI Yeast Anticancer Drug Screen. Data for the rad50 strain (AID 155);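 note: 0% = growth of vehicle-only cultures of the same strain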; settings: S. cerevisiae rad50 strain growth inhibition, stronger effect = higher value
Method in brief: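 Relative growth inhibition (compound vs vehicle) was measured in yeast with a defined repair-gene alteration.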

[5] = NCI Yeast Anticancer Drug Screen. Data for the mec2-1 strain (AID 157); settings: S. cerevisiae mec2-1 strain, stronger effect = higher value
Method in brief: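 Yeast mec2-1 mutant treated with compound. Readout: growth inhibition vs vehicle controls.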

[6] = NCI Yeast Anticancer Drug Screen. Data for the rad14 strain (AID 159);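 note: 0% = growth of vehicle-treated control cultures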; settings: S. cerevisiae rad14 strain growth inhibition, stronger effect = higher value
Method in brief: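 Screen for anticancer potential: a yeast strain altered in DNA damage repair is grown with compound, and reduced growth is quantified against vehicle controls.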

[7] = NCI Yeast Anticancer Drug Screen. Data for the sgs1 mgt1 strain (AID 161);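 note: 0% = growth of cultures given vehicle only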; settings: S. cerevisiae sgs1 mgt1 strain, stronger effect = higher value
Method in brief: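 Test agents were incubated with a DNA-repair-mutant yeast strain. Growth was then read and compared against vehicle-treated controls.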

[8] = NCI Yeast Anticancer Drug Screen. Data for the CLN2oe strain (AID 163);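 note: 0% = growth of vehicle-only control cultures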; settings: S. cerevisiae CLN2oe strain, stronger effect = higher value
Method in brief: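 Read-out: yeast growth inhibition, expressed relative to vehicle-only controls. The strain bears an engineered cell-cycle alteration.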

[9] = NCI Yeast Anticancer Drug Screen. Data for the cln2 rad14 strain (AID 165);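 note: 0% = growth equal to vehicle treated cultures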; settings: S. cerevisiae cln2 rad14 strain, stronger effect = higher value
Method in brief: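 cln2 rad14 yeast strain; compound exposure; growth inhibition read vs vehicle controls.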

[10] = NCI Yeast Anticancer Drug Screen. Data for the bub3 strain (AID 167); settings: S. cerevisiae bub3 mutant strain, stronger effect = higher value
Method in brief: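 Screening used yeast with an engineered genetic alteration affecting cell cycle control. Compound-exposed cultures were compared with vehicle cultures, and reduced growth was taken as inhibition.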

[11] = NCI Yeast Anticancer Drug Screen. Data for the wt2 strain (AID 169);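 note: 0% = growth of vehicle-treated yeast cultures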; settings: S. cerevisiae wt2 strain growth inhibition, stronger effect = higher value
Method in brief: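 Read-out: growth inhibition versus vehicle-treated control cultures after compound exposure of the yeast strain.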

[12] = NCI Yeast Anticancer Drug Screen. Data for the mlh1 strain (AID 171);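 note: 0% = growth of vehicle-treated control cultures of the same strain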; settings: S. cerevisiae mlh1 strain growth inhibition, stronger effect = higher value
Method in brief: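 Read-out: growth inhibition versus vehicle controls. Strain: engineered yeast with a defined DNA repair or cell cycle defect, compound-treated.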

[13] = NCI Yeast Anticancer Drug Screen. Data for the sgs1 strain (AID 173);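 note: 0% = growth of vehicle-only control cultures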; settings: S. cerevisiae sgs1 mutant, stronger effect = higher value
Method in brief: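 Read-out: yeast growth inhibition relative to vehicle controls, following compound exposure of a strain with a defined DNA repair/cell cycle alteration.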

[14] = NCI Yeast Anticancer Drug Screen. Data for the mlh1 rad18 strain (AID 175); settings: S. cerevisiae mlh1 rad18 strain growth inhibition, stronger effect = higher value
Method in brief: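 Yeast w/ defined DNA-repair lesions; compound exposure; growth vs vehicle controls → % inhibition.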

[15] = NCI Yeast Anticancer Drug Screen. Data for the rad18 strain (AID 177); settings: S. cerevisiae rad18 mutant growth inhibition, stronger effect = higher value
Method in brief: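 Readout: growth inhibition vs vehicle controls. Cells: genetically altered yeast strain, DNA repair defect.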

[16] = at 5.0 µM (retest, dose inferred, filed as 0.5)
[17] = at 50.0 µM (retest, dose inferred, filed as 5.0)

`O=[N+]([O-])[O][Sn]([O][Sn]([O][N+](=O)[O-])([c]1ccccc1)[c]1ccccc1)([c]1ccccc1)[c]1ccccc1` gave a growth inhibition ([1]; at 1.2 µM) of -3%, a growth inhibition ([1]; at 3.7 µM) of -7% and a growth inhibition ([1]; at 11.0 µM) of -11%. For the same compound, the growth inhibition ([1]; at 33.0 µM) was -2%, the growth inhibition ([1]; at 100.0 µM) was 62% and the growth inhibition ([2]; at 1.2 µM) was 8%. The growth inhibition ([2]; at 3.7 µM) was -2%, the growth inhibition ([2]; at 11.0 µM) was 0% and the growth inhibition ([2]; at 33.0 µM) was 20%. The growth inhibition ([2]; at 100.0 µM) was 99% (active), the growth inhibition ([3]; at 1.2 µM) was 8% and the growth inhibition ([3]; at 3.7 µM) was 10%. The growth inhibition ([3]; at 11.0 µM) was 25%, the growth inhibition ([3]; at 33.0 µM) was 10% and the growth inhibition ([3]; at 100.0 µM) was 94% (active). It also gave a growth inhibition ([4]; at 1.2 µM) of 16%, a growth inhibition ([4]; at 3.7 µM) of 20% and a growth inhibition [4, 16] of 25%. It also gave a growth inhibition ([4]; at 11.0 µM) of 16%, a growth inhibition ([4]; at 33.0 µM) of 28% and a growth inhibition [4, 17] of 66%. The growth inhibition ([4]; at 50.0 µM) was 65.2%, the growth inhibition ([4]; at 100.0 µM) was 85% (active) and the growth inhibition ([5]; at 1.2 µM) was 9%. It also gave a growth inhibition ([5]; at 3.7 µM) of 0%, a growth inhibition [5, 16] of 11% and a growth inhibition ([5]; at 11.0 µM) of 16%. For the same compound, the growth inhibition ([5]; at 33.0 µM) was 14%, the growth inhibition [5, 17] was 44% and the growth inhibition ([5]; at 50.0 µM) was 57.6%. The growth inhibition ([5]; at 100.0 µM) was 86% (active), the growth inhibition ([6]; at 1.2 µM) was 0% and the growth inhibition ([6]; at 3.7 µM) was -8%. For the same compound, the growth inhibition ([6]; at 11.0 µM) was -7%, the growth inhibition ([6]; at 33.0 µM) was 22% and the growth inhibition ([6]; at 100.0 µM) was 94% (active). For the same compound, the growth inhibition [7, 16] was 35%, the growth inhibition [7, 17] was 94% (active) and the growth inhibition ([7]; at 50.0 µM) was 70% (active). The growth inhibition ([8]; at 1.2 µM) was -32%, the growth inhibition ([8]; at 3.7 µM) was -48% and the growth inhibition ([8]; at 11.0 µM) was -34%. It also gave a growth inhibition ([8]; at 33.0 µM) of -30%, a growth inhibition ([8]; at 100.0 µM) of 29% and a growth inhibition [9, 16] of 3%. It also gave a growth inhibition [9, 17] of 26%, a growth inhibition ([9]; at 50.0 µM) of 30.2% and a growth inhibition ([10]; at 1.2 µM) of 8%. It also gave a growth inhibition ([10]; at 3.7 µM) of -4%, a growth inhibition [10, 16] of 23% and a growth inhibition ([10]; at 11.0 µM) of -7%. The growth inhibition ([10]; at 33.0 µM) was 6%, the growth inhibition [10, 17] was 84% (active) and the growth inhibition ([10]; at 50.0 µM) was 72.5% (active). For the same compound, the growth inhibition ([10]; at 100.0 µM) was 62%, the growth inhibition ([11]; at 1.2 µM) was -47% and the growth inhibition ([11]; at 3.7 µM) was -47%. For the same compound, the growth inhibition ([11]; at 11.0 µM) was -25%, the growth inhibition ([11]; at 33.0 µM) was -26% and the growth inhibition ([11]; at 100.0 µM) was 58%. The growth inhibition ([12]; at 1.2 µM) was 7%, the growth inhibition ([12]; at 3.7 µM) was -3% and the growth inhibition ([12]; at 11.0 µM) was 5%. The growth inhibition ([12]; at 33.0 µM) was 35%, the growth inhibition ([12]; at 100.0 µM) was 94% (active) and the growth inhibition ([13]; at 1.2 µM) was -6%. It also gave a growth inhibition ([13]; at 3.7 µM) of -12%, a growth inhibition ([13]; at 11.0 µM) of -24% and a growth inhibition ([13]; at 33.0 µM) of 51%. For the same compound, the growth inhibition ([13]; at 100.0 µM) was 98% (active), the growth inhibition [14, 16] was 19% and the growth inhibition [14, 17] was 67%. The growth inhibition ([14]; at 50.0 µM) was 68%, the growth inhibition ([15]; at 1.2 µM) was -12% and the growth inhibition ([15]; at 3.7 µM) was -12%. The growth inhibition ([15]; at 11.0 µM) was -11%, the growth inhibition ([15]; at 33.0 µM) was 5% and the growth inhibition ([15]; at 100.0 µM) was 90% (active).
With `O=S1(=O)CCC2=CC(C(F)(F)F)=CC(C(F)(F)F)=CN21` the growth inhibition ([1]; at 1.2 µM) was 2%, the growth inhibition ([1]; at 3.7 µM) was 29% and the growth inhibition ([1]; at 11.0 µM) was 53%. For the same compound, the growth inhibition ([1]; at 33.0 µM) was 83% (active), the growth inhibition ([1]; at 100.0 µM) was 98% (active) and the growth inhibition ([2]; at 1.2 µM) was 2%. The growth inhibition ([2]; at 3.7 µM) was 16%, the growth inhibition ([2]; at 11.0 µM) was 24% and the growth inhibition ([2]; at 33.0 µM) was 38%. The growth inhibition ([2]; at 100.0 µM) was 79% (active), the growth inhibition ([3]; at 1.2 µM) was 15% and the growth inhibition ([3]; at 3.7 µM) was 27%. The growth inhibition ([3]; at 11.0 µM) was 55%, the growth inhibition ([3]; at 33.0 µM) was 82% (active) and the growth inhibition ([3]; at 100.0 µM) was 98% (active). For the same compound, the growth inhibition ([4]; at 1.2 µM) was 61%, the growth inhibition ([4]; at 3.7 µM) was 71% (active) and the growth inhibition [4, 16] was 38%. The growth inhibition ([4]; at 11.0 µM) was 79% (active), the growth inhibition ([4]; at 33.0 µM) was 89% (active) and the growth inhibition [4, 17] was 96% (active). For the same compound, the growth inhibition ([4]; at 50.0 µM) was 95.5% (active), the growth inhibition ([4]; at 100.0 µM) was 98% (active) and the growth inhibition ([5]; at 1.2 µM) was 52%. The growth inhibition ([5]; at 3.7 µM) was 61%, the growth inhibition [5, 16] was 66% and the growth inhibition ([5]; at 11.0 µM) was 81% (active). For the same compound, the growth inhibition ([5]; at 33.0 µM) was 93% (active), the growth inhibition [5, 17] was 97% (active) and the growth inhibition ([5]; at 50.0 µM) was 97.9% (active). The growth inhibition ([5]; at 100.0 µM) was 99% (active), the growth inhibition ([6]; at 1.2 µM) was 25% and the growth inhibition ([6]; at 3.7 µM) was 38%. The growth inhibition ([6]; at 11.0 µM) was 67%, the growth inhibition ([6]; at 33.0 µM) was 91% (active) and the growth inhibition ([6]; at 100.0 µM) was 98% (active). The growth inhibition [7, 16] was 59%, the growth inhibition [7, 17] was 98% (active) and the growth inhibition ([7]; at 50.0 µM) was 94.4% (active). It also gave a growth inhibition ([8]; at 1.2 µM) of 25%, a growth inhibition ([8]; at 3.7 µM) of 22% and a growth inhibition ([8]; at 11.0 µM) of 40%. For the same compound, the growth inhibition ([8]; at 33.0 µM) was 68%, the growth inhibition ([8]; at 100.0 µM) was 98% (active) and the growth inhibition [9, 16] was 13%. For the same compound, the growth inhibition [9, 17] was 92% (active), the growth inhibition ([9]; at 50.0 µM) was 83.9% (active) and the growth inhibition ([10]; at 1.2 µM) was 26%. The growth inhibition ([10]; at 3.7 µM) was 52%, the growth inhibition [10, 16] was 57% and the growth inhibition ([10]; at 11.0 µM) was 78% (active). The growth inhibition ([10]; at 33.0 µM) was 92% (active), the growth inhibition [10, 17] was 89% (active) and the growth inhibition ([10]; at 50.0 µM) was 96.9% (active). The growth inhibition ([10]; at 100.0 µM) was 98% (active), the growth inhibition ([11]; at 1.2 µM) was 3% and the growth inhibition ([11]; at 3.7 µM) was 14%. The growth inhibition ([11]; at 11.0 µM) was 51%, the growth inhibition ([11]; at 33.0 µM) was 83% (active) and the growth inhibition ([11]; at 100.0 µM) was 98% (active). It also gave a growth inhibition ([12]; at 1.2 µM) of 27%, a growth inhibition ([12]; at 3.7 µM) of 36% and a growth inhibition ([12]; at 11.0 µM) of 67%. For the same compound, the growth inhibition ([12]; at 33.0 µM) was 86% (active), the growth inhibition ([12]; at 100.0 µM) was 98% (active) and the growth inhibition ([13]; at 1.2 µM) was 51%. For the same compound, the growth inhibition ([13]; at 3.7 µM) was 67%, the growth inhibition ([13]; at 11.0 µM) was 80% (active) and the growth inhibition ([13]; at 33.0 µM) was 94% (active). For the same compound, the growth inhibition ([13]; at 100.0 µM) was 99% (active), the growth inhibition [14, 16] was 76% (active) and the growth inhibition [14, 17] was 98% (active). For the same compound, the growth inhibition ([14]; at 50.0 µM) was 97.2% (active), the growth inhibition ([15]; at 1.2 µM) was 54% and the growth inhibition ([15]; at 3.7 µM) was 67%. The growth inhibition ([15]; at 11.0 µM) was 79% (active), the growth inhibition ([15]; at 33.0 µM) was 90% (active) and the growth inhibition ([15]; at 100.0 µM) was 97% (active).

Source: PubChem BioAssay (NCI)
